Data as given in ChEMBL document CHEMBL3433997, “St. Jude Leishmania screening dataset” (2016).

Assays:
Type in all cases: functional
[1] = biological target: Solute carrier family 2, facilitated glucose transporter member 1 (Homo sapiens) (UniProt P11166); assay: ST_JUDE_LEISH: Cytotoxicity at 2uM final concentration against transgenic Leishmania Mexicana promastigotes LmGLUT1 that are glucose transport deficient and complemented with the human glucose transporter GLUT1. Activity is measured by DNA content using SYBR green in vitro
Chain of Solute carrier family 2, facilitated glucose transporter member 1 (Homo sapiens) (P11166 whole entry): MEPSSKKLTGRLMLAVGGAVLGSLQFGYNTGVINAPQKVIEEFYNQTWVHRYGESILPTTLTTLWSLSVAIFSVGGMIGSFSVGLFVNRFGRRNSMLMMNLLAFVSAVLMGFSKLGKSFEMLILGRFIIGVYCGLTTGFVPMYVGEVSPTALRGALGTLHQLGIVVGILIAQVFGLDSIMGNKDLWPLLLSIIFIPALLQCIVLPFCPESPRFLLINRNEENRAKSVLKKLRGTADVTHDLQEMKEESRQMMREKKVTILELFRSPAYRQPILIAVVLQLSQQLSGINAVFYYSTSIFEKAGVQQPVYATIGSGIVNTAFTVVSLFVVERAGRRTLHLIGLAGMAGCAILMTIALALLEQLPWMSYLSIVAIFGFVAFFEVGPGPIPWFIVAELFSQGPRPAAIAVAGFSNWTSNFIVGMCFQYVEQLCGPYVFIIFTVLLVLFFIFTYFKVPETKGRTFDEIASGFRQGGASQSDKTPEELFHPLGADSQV

[2] = biological target: Hexose transporter 1 (Plasmodium falciparum) (UniProt O97467); assay: ST_JUDE_LEISH: Cytotoxicity at 2uM final concentration against transgenic Leishmania Mexicana promastigotes LmPfHT that are glucose transport deficient and complemented with the Plasmodium falciparum hexose transporter. Activity is measured by DNA content using SYBR green in vitro
[3] = biological target: Glucose transporter (Leishmania mexicana) (UniProt O61059); assay: ST_JUDE_LEISH: Cytotoxicity at 2uM final concentration against transgenic Leishmania Mexicana promastigotes LmGT2 that are glucose transport deficient and complemented with the L. Mexicana glucose transporter 2. Activity is measured by DNA content using SYBR green in vitro

Compound | inhibition [1] [%] | inhibition [2] [%] | inhibition [3] [%]
CCNc1cc(C(=O)N[C@@H](Cc2ccccc2)[C@H](O)CNCCc2cccc(C(F)(F)F)c2)cc(N2CCCC2=O)c1 | 1.16 | 1.57 | -0.87
CS(=O)(=O)CCNCc1cccc(-c2ccc3c(Nc4ccc(Oc5cccnc5)cc4)ccnc3c2)c1 | -1.35 | -1.49 | -3
CCOc1cc(C)c(C2CCN(CCCCNC(=O)c3ccc(NC(=O)c4ccc(Cl)cc4)cc3)CC2)cc1C | -0.49 | -0.72 | -0.67
COc1cc2c(cc1C(F)(F)F)N(C(=O)Nc1cc(Br)cc(-c3cccnc3)c1)CC2 | 8.34 | 6.53 | 6.18
COc1cc(Nc2nccn3c(-c4ccsc4)cnc23)cc(OC)c1OC | 7.63 | 5.81 | 4.31
O=C(CCc1c[nH]cn1)Nc1cccc(-c2cccc(-c3nc4cc(C(F)(F)F)ccc4[nH]3)c2)c1 | -0.34 | 0.58 | 0.79
Cc1cnc(C(=O)Nc2cccc(-c3cccc(-c4nc5cccc(C)c5[nH]4)c3)c2)cn1 | 4.11 | 2.89 | 0.5
CC(C)(CN1CCCC1)CN(Cc1ccc(-c2ccc(C(F)(F)F)cc2)cc1)C(=O)Cn1c(CCc2cccc(F)c2F)nc(=O)c2ccccc21 | 10.3 | 8.05 | 8.96
CC1(C)CN2CCCC2c2cc(NC(=O)/C=C/c3ccccc3Cl)ccc21 (stereo not given) | 3.26 | 2.04 | 0.94
Cc1c(C(=O)C2CC2CN2CCC(N3CCCCC3)CC2)sc2ccccc12 (stereo not given) | 2.43 | -0.31 | 2.09
COC(=O)c1cccc(OCCNC2CCN(C[C@H](O)c3ccnc4ccc(OC)cc34)CC2)c1 | 0.73 | -0.34 | 0.25
CCCCCCOc1ccc2ccccc2c1CNCCCCCCNCc1c(OCCCCCC)ccc2ccccc12 | 16.8 | 21.5 | 7.86
CCN(CC)CCN1C(=O)c2oc3ccc(Cl)cc3c(=O)c2C1c1ccc(SC)cc1 (stereo not given) | -3.16 | -2.27 | 8.97
Cc1nc(-c2ccc(-c3ccc(NC(=O)Nc4ccc(I)c(OCCN(C)C)c4)cc3)c(C)c2)no1 | 7 | 5.44 | 3.02
CC(C)(C(=O)NCCC1CCN(CCCCCNC(=O)/C=C/c2ccc(Cl)c(Cl)c2)CC1)c1ccc(Cl)cc1 | 5.49 | 4.45 | 4.35
O=C(/C=C/c1ccc(Cl)c(Cl)c1)N1CCC(CCCN2CCC(c3c[nH]c4ccccc34)CC2)CC1 | 70.7 | 51.2 | -0.32
CCN1CCc2c1cc(C(=O)N[C@@H](Cc1ccccc1)[C@H](O)CNC(C)(C)c1cccc(C(F)(F)F)c1)cc2N1CCCCS1(=O)=O | 5.34 | -3.32 | 2.66
CNC(=O)c1cc(F)c(F)cc1Nc1nc(Nc2cccc(CS(C)(=O)=O)c2)ncc1Cl | 1.41 | 1.35 | 2.49
FC(F)(F)c1ccc2[nH]c(-c3ccc(-c4cccc(CNCc5ccccc5)c4)cc3)nc2c1 | 7.1 | 4.87 | 7.33
Cc1cc(Nc2cccc(Cl)c2)nc2ccc(NC(=O)c3ccc(=O)[nH]c3)cc12 | 2.59 | 3.49 | 3.64
COc1ccccc1NC(=O)Nc1ccc(-c2ccc(-c3nc4cc(C(F)(F)F)ccc4[nH]3)cc2)cc1 | 9.03 | 4.25 | 2.26
COc1cc(Cc2cnc(N)nc2N)cc(OCCCc2cc(OCc3ccccc3)no2)c1OC | 10 | 8.52 | 8.73
O=C(O[C@H]1CN[C@H](C#Cc2cc3ncnc(Nc4ccc5c(ccn5S(=O)(=O)c5cccs5)c4)c3s2)C1)N1CCOCC1 | 9.76 | 13.6 | 10.6
Cc1ccc(N)cc1-c1nc(NC2CC(C)(C)NC(C)(C)C2)nc2c1ccc(=O)n2-c1c(F)cccc1F | 0.73 | 1.28 | 2.03
Cn1cncc1C(=O)Nc1cccc(-c2ccc(-c3nc4cc(F)ccc4[nH]3)cc2)c1 | 0 | -0.68 | 3.3
COc1ccc2c(N/N=C/c3ccccc3[N+](=O)[O-])ccnc2c1 | 4.94 | -0.53 | 3.75
O=C(NCCCN1CCOCC1)c1ccc(-c2cccc(NC(=O)c3ccc(Cl)c(Cl)c3)c2)cc1 | 2.04 | 1.79 | -0.88
Cn1c(-c2ccccc2)cc2c3c(=O)cc(C(F)(F)F)[nH]c3ccc21 | 13.8 | 13.1 | 14.1
O=C(Nc1cccc(CN2CCN(Cc3ccc(O)cc3)CC2)c1)c1cccc(C(F)(F)F)c1 | 6.03 | 6.51 | 4.56
Nc1nc(N)c2c(ccc3c2ccn3Cc2cccc(F)c2)n1 | 102 | 104 | 99.8
